Records with an inconclusive call do not appear. Calls come from the whole dose curve; as a rule, active = well fitted inhibition curve with a large enough effect; inconclusive = small, poorly fitted or top-dose-only effect, or effect the other way; inactive = flat fitted curve, though single readings scatter.
Experiment: qHTS for Inhibitors of Plasmodium falciparum (CP250) proliferation (AID 504320)
Conditions: P. falciparum CP250 in erythrocytes, SYBR Green DNA, 72 h; series mostly up to 6.7 µM; activity change, negative = inhibition: at the top concentration
Description: Plasmodium falciparum is a virulent malarial parasite that kills 1-2 million people worldwide each year. Malaria not only inflicts tremendous suffering and morbidity on the human population, but has dramatically influenced the course of civilization with profound sociological and economic implications (Shah, S. 2010). Transmitted by mosquitoes, the sporozoite form of the parasite enters the blood stream to infect hepatocytes, where they become merozoites that infect red blood cells (erythrocytes). Within erythrocytes, merozoites begin a […] cycle of growth and division, after which the parasite is released to infect new red blood cells. Gametocytes, which form within erythrocytes as well, circulate in the bloodstream and are ingested by the mosquito, thereby completing the life cycle (see CDC website). To profile malarial lines for differential chemical responses and to identify inhibitors of malarial growth, an assay that measures P. falciparum growth and replication within erythrocytes was employed. This assay uses a DNA binding fluorescent dye (SYBR Green) to detect parasite DNA following cell lysis. Because mature erythrocytes lack DNA, only Plasmodium-derived DNA is detected. The P. falciparum line cp250, derived from a malarial isolate from Cambodia, (Mu, J., et al. 2010) was added to the panel of lines, Dd2, HB3, 7G8 and GB4 in this study. Laboratory of Assay Development and Screening Technology [ADST] and NIH Chemical Genomics Center [NCGC] Boston University, Chemistry Department, Center for Chemical Methodology and Library Development [CMLD-BU] NIH National Institute of Allergy and Infectious Diseases [NIAID]
ADST Assay Protocol Summary: The 1536-well SYBR Green viability assay was based on the method of Bennett et al (2004) and described previously in 1536-well format (Yuan J., et al. 2009). For screening 3 ul culture medium was dispensed into 1536 well black clear bottom plates (Aurora Biotechnologies) using a Multidrop Combi (Thermo Fisher Scientific Inc.), 23 nL compounds in DMSO were added by a pin transfer (Cleveland, P.H. and Koutz, P.J, 2005) using a pin tool-based delivery system (Kalypsys), and 5 ul of erythrocytes infected with P. falciparum one of five lines (cp250, Dd2, HB3, 7G8 or GB4, 0.3% parasitemia, 2.5% hematocrit final concentration) were added. The plates were incubated at 37C in a humidified incubator in 5% CO2 for 72 h, and 2 ul lysis buffer (20 mM Tris HCl, 10 mM EDTA, 0.16% saponin, 1.6% triton X, 10X SYBR Green I (supplied as 10,000X final concentration by Invitrogen) was added to each well. The plates were mixed for 25 sec with gentle shaking and incubated overnight at room temperature in the dark. The following morning, fluorescence intensity at 485(14) nm excitation and 535(25) nm emission wavelengths was measured on an EnVision (Perkin Elmer) plate reader. Plate reads were normalized relative to the control inhibitor (0.29 uM artemisinin) and vehicle (DMSO) wells present on each plate and then corrected by an algorithm using vehicle-only control plates at the beginning and end of the compound plate stack. References Shah, S. (2010). The Fever: how malaria has ruled humankind for 500,000 years. New York, Sarah Crichton Books. CDC web site, http://www.cdc.gov/malaria/about/biology/index.html Mu, J., Myers, R.A., Jiang, H., Liu, S., Ricklefs, S., Waisberg, M., Chotivanich, K., Wilairatana, P., Krudsood, S., White, N.J., et Plasmodium falciparum genome-wide scans for positive selection, recombination hot spots and resistance to antimalarial drugs Nature Genetics 2010, 42, pp 268-271 Bennett TN, Paguio, M., Gligorijevic, B., Seudieu, C., Kosar, A. D., Davidson, E., and Roepe, P. D. Novel, rapid, and inexpensive cell-based quantification of antimalarial drug efficacy Antimicrobial Agents Chemother. 2004, 48(5): pp 1807-10 Yuan J, Johnson RL, Huang RL, Wichterman J, Jiang HY, Hayton K, Fidock DA, Wellems TE, Inglese J, Austin CP, Su XZ. […]

Activity change, negative = inhibition, inactive:
COCCN1C(=O)N[C@@H](c2cccc(F)c2)C(C(=O)OC)=C1C 4.01%, COC(=O)CCC(=O)OC1(C)C(=O)C2=CN(CCCCO)C(c3ccc(OC)cc3)=CC2=C(Br)C1=O (stereo not given) -1.12%, CCOC(=O)OC[C@H]1O[C@H](c2ccccc2)C=C[C@H]1OC(=O)OCC 0.676%, CC1(OC(=O)C2CCCC2)C(=O)C=C2C=C(c3ccsc3)N(c3ccc(CO)cc3)C=C2C1=O (stereo not given) 1.54%, COC(=O)C1=C(C(=O)OC)[C@@H]2N(C)c3ccccc3[C@@]23C[C@@H](CO)N(C(=O)c2cc(C)oc2C)C3=N1 -1.32%, COC/C=C/C1=CC2=CC(=O)C(C)(OC(=O)c3cnc4ccccc4n3)C(=O)C2=CN1Cc1ccco1 (stereo not given) -0.49%, COC(=O)CCC(=O)OC1(C)C(=O)C2=CN(Cc3ccco3)C(c3ccc(OC)cc3)=CC2=C(Br)C1=O (stereo not given) 6.71%, COC(=O)C1=C(C(=O)OC)[C@@H]2N(C)c3ccc(OC)cc3[C@@]23C[C@@H](C(=O)OC)N(S(=O)(=O)c2ccc(C(F)(F)F)cc2)C3=N1 -18.5%, COC(=O)C1=C(C(=O)OC)[C@@H]2Nc3ccccc3[C@@]23C[C@@H](C(=O)OC)N(C(=O)c2ccco2)C3=N1 2.56%, COC(=O)C1=C(C(=O)OC)[C@@H]2N(Cc3ccccc3)c3ccccc3[C@@]23C[C@@H](C(=O)OC)N(C(=O)CC(C)C)C3=N1 -6.74%, CCOC(=O)NN=C1C[C@@H](O)[C@@H](O)[C@@H]2[C@H]3C(=O)N(CC)C(=O)[C@@H]3CC[C@@H]12 2.03%, CCCCC1=CC2=CC(=O)C(C)(OC(=O)CC)C(=O)C2=CN1Cc1ccc2c(c1)OCO2 (stereo not given) 4.19%, CC(C)CON=C1C[C@@H](O)[C@@H](O)[C@@H]2[C@H]3C(=O)N(C4CCCCC4)C(=O)[C@@H]3CC[C@H]12 -9.49%, CC(C)(C)N1C(=O)[C@@H]2[C@H]3[C@H](O)[C@H](O)CC(=NOCc4ccccc4)[C@H]3CC[C@H]2C1=O 1.4%, COC/C=C/C1=CC2=CC(=O)C(C)(OC(=O)c3cnc4ccccc4n3)C(=O)C2=CN1c1ccc(OC)cc1 (stereo not given) -18.9%, COC(=O)C1(C(=O)OC)CC(CO)C(=O)[C@@H]1c1ccccc1 (stereo not given in full) -3.08%, COc1ccc2c(c1)O[C@@H](c1cccc(C(F)(F)F)c1)[C@H](OC(=O)N[C@H]1CCCc3ccccc31)C2=O -20.3%, C=CCN1c2ccccc2[C@]23C[C@@H](C(=O)OC)N(S(=O)(=O)c4cccs4)C2=NC(C(=O)OC)=C(C(=O)OC)[C@H]13 5.77%, CC#CCN1c2ccccc2[C@]23C[C@@H](C(=O)OC)N(S(=O)(=O)c4ccc([N+](=O)[O-])cc4)C2=NC(C(=O)OC)=C(C(=O)OC)[C@H]13 -25.7%, COC(=O)N1C(/C=C/c2ccc3c(c2)OCO3)=Cc2ccccc2C1CC(C)=O (stereo not given) -21.8%, C[C@@H](c1ccccc1)N1C(=O)[C@@H]2[C@H]3[C@H](O)[C@H](O)CC(=NNC(=O)OCc4ccccc4)[C@@H]3CC[C@H]2C1=O 5.3%, CCOC(=O)CCCNC(=O)N1CCc2nc(-c3ccc(OC)cc3C)c3c(c2C1)CO[C@@H](c1ccccc1)C3 -5.8%, CC#CCN1c2ccccc2[C@]23C[C@@H](C(=O)OC)N(C(=O)c4cccs4)C2=NC(C(=O)OC)=C(C(=O)OC)[C@H]13 5.65%, CCCCS(=O)(=O)N1CCc2nc(COc3ccccc3)c3c(c2C1)CO[C@@H](C)C3 -3.06%, CCCNC(=O)N1C2=NC(C(=O)OC)=C(C(=O)OC)[C@@H]3Nc4ccccc4[C@]23C[C@H]1C(=O)OC -0.0723%, COCCN1C=C2C(=O)C(C)(OC(=O)CCc3ccccc3)C(=O)C=C2C=C1c1ccc(C#N)cc1 (stereo not given) -1.93%, COC(=O)C1=C(C(=O)OC)[C@@H]2N(C)c3ccc(OC)cc3[C@@]23C[C@@H](C(=O)OC)N(S(=O)(=O)c2ccc(C)cc2)C3=N1 1.64%, COC(=O)c1ccccc1S(=O)(=O)N1CCc2nc(-c3ccccc3)c3c(c2C1)CO[C@@H](C)C3 5.48%, CC#CCN1c2ccccc2[C@]23CCC(=O)N(CCCOC(C)C)C2=NC(C(=O)OC)=C(C(=O)OC)[C@H]13 1.47%, COc1ccc(C=CC2=CC3(C)CC2(C)C(c2ccc(OC)cc2)CC3=O)cc1 (stereo not given) -25.8%, C[C@H]1Cc2c(-c3ccccc3)nc3c(c2CO1)CN(C(=O)c1cc(I)ccc1F)CC3 0.61%, COc1cc2c(cc1OC)[C@@H]1O[C@](CCCCN3C(=O)c4ccccc4C3=O)(C2)OC2=C1C(=O)CCC2 -20.6%, CCCCn1c(C)cc2c(c1=O)[C@H]1O[C@](c3ccsc3)(Cc3ccccc31)O2 -18.6%, CCN1C(=O)N[C@@H](c2cccc(C(F)(F)F)c2)C(C(=O)OC)=C1C -1.17%, CCCCC1=CC2=CC(=O)C(C)(OC(=O)CC)C(=O)C2=CN1C1CCCC1 (stereo not given) -1.27%, COC(=O)C1=C(C(=O)OC)[C@@H]2N(C)c3ccccc3[C@@]23C[C@@H](C(=O)OC)N(S(=O)(=O)c2c(C)noc2C)C3=N1 5.24%, COCOc1c2c(c(OCOC)c3c(OCOC)cccc13)C(=NNS(C)(=O)=O)C1=C2CCCC1 -3.07%, CCCCC1=CC2=CC(=O)C(C)(OC(=O)CC)C(=O)C2=CN1CC(C)C (stereo not given) 3.67%, C[C@H]1CC[C@H]2C(=O)N(Cc3ccccc3)C[C@H](O)CN2[C@H]1c1cccc(Br)c1 2.66%, CC1(OC(=O)CCc2ccccc2)C(=O)C=C2C=C(c3ccc(C#N)cc3)N(Cc3ccco3)C=C2C1=O (stereo not given) 1.89%
